Measurements taken from PubChem BioAssay (NCI).
The panel holds about 79,000 compounds, 15% with a hit somewhere; the sample as a whole holds those more often. Activity calls are given as the source filed them. Rule as the data show it: active = growth inhibition above about 70%; inactive = the rest.

Experiments:
[1] = NCI Yeast Anticancer Drug Screen. Data for the rad52 strain (AID 147);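 also: 0% = growth of vehicle-treated control cultures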; settings: S. cerevisiae rad52 mutant growth inhibition, active compounds read high
Outline: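 DNA repair-defective yeast; compound exposure; growth scored against vehicle controls.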

[2] = NCI Yeast Anticancer Drug Screen. Data for the wt1 strain (AID 149);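 also: 0% = growth of vehicle-treated wt1 cultures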; settings: S. cerevisiae wt1 strain (SPY 50644) growth inhibition, active compounds read high
Outline: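 Each compound is tested on wt1 yeast and the loss of growth versus vehicle gives the inhibition value.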

[3] = NCI Yeast Anticancer Drug Screen. Data for the rad50EPP+ strain (AID 151);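 also: 0% = growth of vehicle-treated control cultures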; settings: S. cerevisiae rad50 mutant strain, active compounds read high
Outline: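 rad50EPP+ yeast treated with test compounds. Readout: growth vs vehicle control.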

[4] = NCI Yeast Anticancer Drug Screen. Data for the mgt1 strain (AID 153); settings: S. cerevisiae mgt1 mutant growth inhibition, active compounds read high
Outline: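 Growth inhibition relative to vehicle controls was scored for the mgt1 yeast strain after compound exposure.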

[5] = NCI Yeast Anticancer Drug Screen. Data for the rad50 strain (AID 155);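 also: 0% = growth of vehicle-only cultures of the same strain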; settings: S. cerevisiae rad50 strain growth inhibition, active compounds read high
Outline: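 Vehicle-treated cultures provide the reference for the growth inhibition reported for compound-exposed, repair-deficient yeast.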

[6] = NCI Yeast Anticancer Drug Screen. Data for the mec2-1 strain (AID 157); settings: S. cerevisiae mec2-1 strain, active compounds read high
Outline: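 Growth inhibition is read against vehicle-treated controls after compound exposure of the mec2-1 yeast strain, which is defective in DNA damage repair or cell cycle control.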

[7] = NCI Yeast Anticancer Drug Screen. Data for the rad14 strain (AID 159);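 also: 0% = growth of vehicle-treated control cultures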; settings: S. cerevisiae rad14 strain growth inhibition, active compounds read high
Outline: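 Inhibition of growth is reported for a repair-deficient yeast mutant following compound treatment, calculated relative to cultures that received vehicle.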

[8] = NCI Yeast Anticancer Drug Screen. Data for the sgs1 mgt1 strain (AID 161);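 also: 0% = growth of cultures given vehicle only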; settings: S. cerevisiae sgs1 mgt1 strain, active compounds read high
Outline: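 Growth of a repair-deficient yeast mutant was monitored after compound treatment and expressed as inhibition relative to vehicle-treated cultures.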

[9] = NCI Yeast Anticancer Drug Screen. Data for the CLN2oe strain (AID 163);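 also: 0% = growth of vehicle-only control cultures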; settings: S. cerevisiae CLN2oe strain, active compounds read high
Outline: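 Compound-treated yeast; growth vs vehicle ctrl = % inhibition. Genetically altered strain (cell-cycle control).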

[10] = NCI Yeast Anticancer Drug Screen. Data for the cln2 rad14 strain (AID 165);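 also: 0% = growth equal to vehicle treated cultures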; settings: S. cerevisiae cln2 rad14 strain, active compounds read high
Outline: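 Growth inhibition, relative to vehicle-treated controls, is the read-out. The test organism is a yeast strain with defined genetic alterations, cln2 rad14.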

[11] = NCI Yeast Anticancer Drug Screen. Data for the bub3 strain (AID 167); settings: S. cerevisiae bub3 mutant strain, active compounds read high
Outline: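 Mutant yeast screening strain plus compound; vehicle-treated cultures serve as the 0% inhibition reference.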

[12] = NCI Yeast Anticancer Drug Screen. Data for the wt2 strain (AID 169); settings: S. cerevisiae wt2 strain growth inhibition, active compounds read high
Outline: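 Compound exposure of yeast; growth compared with vehicle controls; inhibition reported.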

[13] = NCI Yeast Anticancer Drug Screen. Data for the mlh1 strain (AID 171);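 also: 0% = growth of vehicle-treated control cultures of the same strain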; settings: S. cerevisiae mlh1 strain growth inhibition, active compounds read high
Outline: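 Compounds are applied to a genetically altered yeast strain, and its growth is compared with that of vehicle-treated cultures to give percent inhibition.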

[14] = NCI Yeast Anticancer Drug Screen. Data for the sgs1 strain (AID 173);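 also: 0% = growth of vehicle-only control cultures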; settings: S. cerevisiae sgs1 mutant, active compounds read high
Outline: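 Compounds applied to genetically altered yeast; growth compared with vehicle-treated cultures to give % inhibition.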

[15] = NCI Yeast Anticancer Drug Screen. Data for the mlh1 rad18 strain (AID 175); settings: S. cerevisiae mlh1 rad18 strain growth inhibition, active compounds read high
Outline: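 Cells of a genetically altered yeast strain, deficient in DNA damage repair, were treated with compound. Their growth was then compared with that of vehicle-treated cultures to give inhibition.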

[16] = NCI Yeast Anticancer Drug Screen. Data for the rad18 strain (AID 177); settings: S. cerevisiae rad18 mutant growth inhibition, active compounds read high
Outline: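 Compounds are applied to a repair-deficient yeast strain, and growth is compared with that of vehicle-treated cultures to give percent inhibition.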

[17] = at 5.0 µM (retest, dose inferred, filed as 0.5)
[18] = at 50.0 µM (retest, dose inferred, filed as 5.0)

Measured: growth inhibition

CCCCCCCCCCCCCCCCCCOCC(O)COP(=O)(O)OCC1OC(n2cc(F)c(=O)[nH]c2=O)CC1O (stereo not drawn)
active: [1]; at 33.0 µM 97% | [1]; at 100.0 µM 97% | [2]; at 100.0 µM 93% | [3]; at 11.0 µM 70% | [3]; at 33.0 µM 88% | [3]; at 100.0 µM 89% | [4]; at 33.0 µM 98% | [4]; at 100.0 µM 98% | [5]; [17] 91% | [5]; at 33.0 µM 96% | [5]; [18] 99% | [5]; at 50.0 µM 87.6% | [5]; at 100.0 µM 98% | [6]; at 11.0 µM 74% | [6]; at 33.0 µM 90% | [6]; [18] 99% | [6]; at 50.0 µM 88.5% | [6]; at 100.0 µM 96% | [7]; at 100.0 µM 95% | [8]; [18] 98% | [8]; at 50.0 µM 88.3% | [9]; at 33.0 µM 96% | [9]; at 100.0 µM 99% | [10]; [18] 96% | [10]; at 50.0 µM 89.8% | [11]; at 33.0 µM 74% | [11]; [18] 91% | [11]; at 50.0 µM 82.3% | [11]; at 100.0 µM 94% | [12]; at 33.0 µM 88% | [12]; at 100.0 µM 94% | [13]; at 33.0 µM 96% | [13]; at 100.0 µM 97% | [14]; at 11.0 µM 81% | [14]; at 33.0 µM 95% | [14]; at 100.0 µM 97% | [15]; [18] 99% | [15]; at 50.0 µM 91.2% | [16]; at 33.0 µM 97% | [16]; at 100.0 µM 98%
inactive: [1]; at 1.2 µM 15% | [1]; at 3.7 µM 16% | [1]; at 11.0 µM 61% | [2]; at 1.2 µM 17% | [2]; at 3.7 µM 4% | [2]; at 11.0 µM -7% | [2]; at 33.0 µM 16% | [3]; at 1.2 µM 42% | [3]; at 3.7 µM 38% | [4]; at 1.2 µM 30% | [4]; at 3.7 µM 25% | [4]; at 11.0 µM 64% | [5]; at 1.2 µM 18% | [5]; at 3.7 µM -10% | [5]; at 11.0 µM 54% | [6]; at 1.2 µM 4% | [6]; at 3.7 µM 12% | [6]; [17] 51% | [7]; at 1.2 µM 27% | [7]; at 3.7 µM 9% | [7]; at 11.0 µM -5% | [7]; at 33.0 µM 63% | [8]; [17] -34% | [9]; at 1.2 µM 30% | [9]; at 3.7 µM 28% | [9]; at 11.0 µM 60% | [10]; [17] 1% | [11]; at 1.2 µM 14% | [11]; at 3.7 µM 28% | [11]; [17] -12% | [11]; at 11.0 µM 1% | [12]; at 1.2 µM -57% | [12]; at 3.7 µM -83% | [12]; at 11.0 µM 58% | [13]; at 1.2 µM 32% | [13]; at 3.7 µM 19% | [13]; at 11.0 µM 54% | [14]; at 1.2 µM 26% | [14]; at 3.7 µM 19% | [15]; [17] 24% | [16]; at 1.2 µM 27% | [16]; at 3.7 µM -2% | [16]; at 11.0 µM 52%

Fc1ccc(NC(=S)SCc2ccc(Cl)c(Cl)c2)cc1F
active: [1]; at 33.0 µM 89% | [1]; at 100.0 µM 98% | [2]; at 33.0 µM 99% | [2]; at 100.0 µM 98% | [3]; at 33.0 µM 98% | [3]; at 100.0 µM 98% | [4]; at 33.0 µM 97% | [4]; at 100.0 µM 98% | [5]; [18] 98% | [5]; at 50.0 µM 90.3% | [5]; at 100.0 µM 97%
inactive: [1]; at 1.2 µM -6% | [1]; at 3.7 µM -8% | [1]; at 11.0 µM 17% | [2]; at 1.2 µM -4% | [2]; at 3.7 µM 12% | [2]; at 11.0 µM 33% | [3]; at 1.2 µM -2% | [3]; at 3.7 µM 25% | [3]; at 11.0 µM 60% | [4]; at 1.2 µM -3% | [4]; at 3.7 µM -4% | [4]; at 11.0 µM 0% | [5]; at 1.2 µM -15% | [5]; at 3.7 µM -9% | [5]; [17] 66% | [5]; at 11.0 µM 45% | [5]; at 33.0 µM -12% | [6]; at 1.2 µM -4% | [6]; at 3.7 µM -4%
